This passage reports growth results from PubChem BioAssay (NCI).

About 83,000 compounds went through this panel and 20% of them were active in at least one assay; those are over-represented in the sample as a whole.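 For each line, cells grew in 96-well plates with the test compound present at a single concentration for 48 hours.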 Values without a mark were called inactive. The source made the active and inactive calls. The calls were made as follows: active = growth percent below 10; inactive = the rest.

Test in all cases: NCI-60 one-dose screen, 48 h (100 = growth as untreated, 0 = no growth, -100 = all killed)
One experiment deals with SK-MEL-2 melanoma. The conditions noted are these: 10 µM unless noted.
Another experiment relates to EKVX NSCLC. The conditions noted are these: 10 µM unless noted.
The next experiment has as its system SN12C renal. As to conditions: 10 µM unless noted.
For another experiment, the system named is ACHN renal. As to conditions: 10 µM unless noted.
The next experiment relates to CAKI-1 renal. The conditions noted are these: 10 µM.
For a further experiment, the system named is A498 renal. The conditions noted are these: 10 µM unless noted.
In a further experiment the test system is CCRF-CEM leukemia. The conditions noted are these: 10 µM unless noted.
The next experiment concerns MOLT-4 leukemia. The conditions noted are these: 10 µM unless noted.
Another experiment has as its system SR leukemia. The conditions noted are these: 10 µM unless noted.
The test system of another experiment is RPMI-8226 leukemia. As to conditions: 10 µM unless noted.
A further experiment has as its system OVCAR-8 ovarian. As to conditions: 10 µM unless noted.
Another experiment deals with OVCAR-5 ovarian. The conditions noted are these: 10 µM unless noted.
Another experiment relates to OVCAR-4 ovarian. The conditions noted are these: 10 µM unless noted.
The test system of another experiment is SK-OV-3 ovarian. The conditions noted are these: 10 µM unless noted.
Another experiment deals with IGROV1 ovarian. The conditions noted are these: 10 µM unless noted.
In a further experiment the test system is OVCAR-3 ovarian. As to conditions: 10 µM unless noted.
The next experiment has as its system HS 578T breast. As to conditions: 10 µM unless noted.
A further experiment has as its system NCI/ADR-RES ovarian. The conditions noted are these: 10 µM unless noted.
A further experiment deals with TK-10 renal. As to conditions: 10 µM unless noted.
In another experiment the test system is UO-31 renal. The conditions noted are these: 10 µM unless noted.

On to `Nc1ncnc2c1ncn2C1OC(COC(c2ccccc2)(c2ccccc2)c2ccccc2)C(O)C1O` (stereo unspecified), for which the growth with SK-MEL-2 melanoma is 87.7%; with EKVX NSCLC, 91.6%; in the experiment with SN12C renal it was 93.7%; in the experiment with ACHN renal, 47.9%; in the experiment with CAKI-1 renal it was 57.7%; with A498 renal, 103%. Further, the growth in the experiment on CCRF-CEM leukemia is 46.1%; in the experiment with MOLT-4 leukemia, 78.8%; in the experiment on SR leukemia, 89.6%; in the experiment on RPMI-8226 leukemia, 82.1%; in the experiment with OVCAR-8 ovarian, 96.7%; in the experiment on OVCAR-5 ovarian, 85.7%. For the same compound, the growth was 95.2% in the experiment with OVCAR-4 ovarian; 123% in the experiment with SK-OV-3 ovarian; 107% in the experiment on IGROV1 ovarian; 106% with OVCAR-3 ovarian; 84.1% in the experiment on HS 578T breast; 89.2% with NCI/ADR-RES ovarian.

In the case of `CN(C)CCCOc1c(Br)cc(/C=C/C(=O)N(C)CCc2cc(Br)c(OCCCN(C)C)c(Br)c2)cc1Br`, the growth with SK-MEL-2 melanoma is 89.3%; with EKVX NSCLC, 78.7%; with SN12C renal, 72.8%; in the experiment with TK-10 renal, 106%; in the experiment with A498 renal, 60.5%; in the experiment with CCRF-CEM leukemia, 4.13% (active). For the same compound, the growth in the experiment with MOLT-4 leukemia is -1.09% (active); with SR leukemia, -34.5% (active); in the experiment with RPMI-8226 leukemia it was -23.6% (active); with OVCAR-8 ovarian, 30.7%; with OVCAR-5 ovarian, 79.1%; with OVCAR-4 ovarian, 79.7%. Moreover, the growth in the experiment with IGROV1 ovarian is 48.2%; in the experiment with OVCAR-3 ovarian, 75.7%; with HS 578T breast, 75.7%; in the experiment on NCI/ADR-RES ovarian it was 56.6%.

As for `O=C(NCCNc1nccc(-c2c(-c3cccc(O)c3)nc3sccn23)n1)c1cccc(C(F)(F)F)c1`, the growth was 62.1% with SK-MEL-2 melanoma; 91.6% in the experiment with EKVX NSCLC; 83.2% with SN12C renal; 66.1% with ACHN renal; 75.6% in the experiment on CAKI-1 renal; 84.5% in the experiment with A498 renal. The growth in the experiment on CCRF-CEM leukemia is 37.5%; with MOLT-4 leukemia it was 61.5%; with SR leukemia, 97%; in the experiment on RPMI-8226 leukemia, 44.2%; in the experiment with OVCAR-5 ovarian it was 113%; in the experiment on OVCAR-4 ovarian, 117%. Moreover, the growth is 84.2% in the experiment with SK-OV-3 ovarian, 62.1% in the experiment on IGROV1 ovarian and 98.3% in the experiment with NCI/ADR-RES ovarian.

`CCNc1cc(S(=O)(=O)O)ccc1C`: the growth in the experiment on SK-MEL-2 melanoma was 100%; in the experiment with EKVX NSCLC it was 101%; in the experiment on SN12C renal it was 99.8%; with TK-10 renal it was 101%; in the experiment on ACHN renal it was 113%; with A498 renal, 102%. The growth is 89.7% with CCRF-CEM leukemia; 92.3% in the experiment on MOLT-4 leukemia; 113% in the experiment with SR leukemia; 98% in the experiment on RPMI-8226 leukemia; 97.3% in the experiment with OVCAR-8 ovarian; 106% in the experiment with OVCAR-5 ovarian. Besides, the growth was 110% in the experiment on OVCAR-4 ovarian; 92.4% in the experiment with SK-OV-3 ovarian; 106% in the experiment with IGROV1 ovarian; 116% with OVCAR-3 ovarian; 104% in the experiment with HS 578T breast; 102% in the experiment on NCI/ADR-RES ovarian.

As for `O=C(Nc1cccc(-n2ccc3c(NC(=O)c4ccccc4)nccc32)c1)Nc1ccc(Cl)c(C(F)(F)F)c1`, the growth was -5.89% (active) in the experiment on SK-MEL-2 melanoma; 32.8% with EKVX NSCLC; 19.2% in the experiment on SN12C renal; 13.1% with ACHN renal; 7.43% (active) in the experiment on CAKI-1 renal; -3.31% (active) in the experiment on A498 renal. In addition, the growth in the experiment with CCRF-CEM leukemia is 4.74% (active); in the experiment on MOLT-4 leukemia it was 12.8%; in the experiment on SR leukemia, -11.6% (active); with RPMI-8226 leukemia, -35% (active); in the experiment on OVCAR-8 ovarian, 4.34% (active); with OVCAR-5 ovarian, 27.6%. Moreover, the growth in the experiment on OVCAR-4 ovarian was 73.7%; in the experiment with SK-OV-3 ovarian, 7.74% (active); in the experiment with IGROV1 ovarian it was 16.7%; with OVCAR-3 ovarian, -21.1% (active); with NCI/ADR-RES ovarian, -10.9% (active).

As to `O=C1CCC(=O)N1C1CCCCC1`, the growth in the experiment on SK-MEL-2 melanoma was 103%; with EKVX NSCLC it was 98.4%; with SN12C renal it was 100%; in the experiment on TK-10 renal, 105%; with A498 renal, 97.1%; with CCRF-CEM leukemia, 108%. Moreover, the growth in the experiment on MOLT-4 leukemia is 95.7%; in the experiment with SR leukemia, 96.4%; in the experiment on RPMI-8226 leukemia it was 109%; with OVCAR-8 ovarian, 112%; in the experiment with OVCAR-5 ovarian it was 109%; in the experiment on OVCAR-4 ovarian, 104%. Moreover, the growth is 103% with SK-OV-3 ovarian; 91.9% in the experiment on IGROV1 ovarian; 102% in the experiment on OVCAR-3 ovarian; 97.5% in the experiment with HS 578T breast; 102% in the experiment with NCI/ADR-RES ovarian.

`c1ccc(-c2nc3sc(C(c4ccccc4)c4ccccc4)nn3c2-c2ccccc2)cc1`: the growth in the experiment on SK-MEL-2 melanoma was 81.3%; with EKVX NSCLC, 89.8%; in the experiment on SN12C renal, 93.8%; in the experiment on ACHN renal, 97.5%; in the experiment with A498 renal, 87.6%; in the experiment on CCRF-CEM leukemia it was 100%. Besides, the growth is 107% in the experiment with MOLT-4 leukemia; 80.6% in the experiment with SR leukemia; 108% with RPMI-8226 leukemia; 104% in the experiment on OVCAR-8 ovarian; 103% with OVCAR-5 ovarian; 103% in the experiment with OVCAR-4 ovarian. The growth in the experiment on SK-OV-3 ovarian was 94.7%; in the experiment on IGROV1 ovarian, 86.4%; with OVCAR-3 ovarian, 100%; in the experiment with HS 578T breast, 106%; with NCI/ADR-RES ovarian, 95.3%.

As to `O=[N+]([O-])c1ccccc1NC1c2ccccc2Oc2ccccc21`, the growth is 57% in the experiment with SK-MEL-2 melanoma; 78.2% with EKVX NSCLC; 92.9% in the experiment with SN12C renal; 71.2% in the experiment with ACHN renal; 45.6% in the experiment on CAKI-1 renal; 10.7% in the experiment with A498 renal. For the same compound, the growth in the experiment on CCRF-CEM leukemia is 42.9%; with MOLT-4 leukemia it was 13.8%; in the experiment on SR leukemia, 2.25% (active); with RPMI-8226 leukemia, 69.5%; in the experiment with OVCAR-8 ovarian it was 72.9%; in the experiment on OVCAR-5 ovarian, 76.8%. Further, the growth is 98.7% in the experiment on OVCAR-4 ovarian, 76.9% in the experiment with SK-OV-3 ovarian, 49.3% in the experiment with IGROV1 ovarian and 3.28% (active) in the experiment with OVCAR-3 ovarian.

On to `C=C1C(=O)O[C@H]2[C@H]1CC/C(COC(=O)c1cccc3ccccc13)=C\CC[C@@]1(C)O[C@@H]21`, for which the growth is -65.6% (active) in the experiment with SK-MEL-2 melanoma; -55.3% (active) in the experiment on SN12C renal; -100% (active) with UO-31 renal; -73.1% (active) in the experiment with TK-10 renal; -100% (active) in the experiment with ACHN renal; 82.2% with A498 renal. In addition, the growth in the experiment with CCRF-CEM leukemia is -19% (active); in the experiment on MOLT-4 leukemia it was -15.1% (active); in the experiment with SR leukemia, -31.4% (active); in the experiment with RPMI-8226 leukemia it was -40.5% (active); in the experiment on OVCAR-8 ovarian, -42.8% (active); in the experiment on OVCAR-5 ovarian it was -47.9% (active). The growth is -38.9% (active) in the experiment on OVCAR-4 ovarian; 84.3% in the experiment with SK-OV-3 ovarian; -68.5% (active) in the experiment with IGROV1 ovarian; -86.5% (active) with OVCAR-3 ovarian; 2.83% (active) in the experiment with HS 578T breast.
